{
  "source": "PubChem BioAssay",
  "note": "Values without a mark were called inactive. How the calls were made is not given here.",
  "data": [
    {"target": "Pantothenate synthetase (Mycobacterium tuberculosis (strain ATCC 25618 / H37Rv)) (UniProt P9WIL5)", "sequence (P9WIL5 whole entry, looked up)": "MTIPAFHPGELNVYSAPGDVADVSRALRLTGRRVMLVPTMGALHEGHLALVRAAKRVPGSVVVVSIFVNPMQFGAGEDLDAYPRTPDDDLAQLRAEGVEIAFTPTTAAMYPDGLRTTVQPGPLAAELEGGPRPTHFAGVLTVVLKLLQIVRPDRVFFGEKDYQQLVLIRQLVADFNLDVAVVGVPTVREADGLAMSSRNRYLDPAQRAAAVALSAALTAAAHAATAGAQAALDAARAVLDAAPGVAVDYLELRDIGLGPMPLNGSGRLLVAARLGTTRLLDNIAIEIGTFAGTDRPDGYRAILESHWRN", "assay": "Recombinant Mtb pantothenate synthetase (PanC) inhibitors, coupled enzyme, confirmatory (AID 375);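 further: 0% = full reaction with vehicle and 100% = no enzyme background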", "conditions": "coupled enzyme assay; at 10 µM, hits give high values", "units": {"inhibition": "%"}, "values": [
      {"smiles": "COc1ccc(-c2nn3c(-c4ccncc4)nnc3s2)cc1OC", "inhibition": 0},
      {"smiles": "Cc1ccc(CCC(=O)Nc2ccc(S(N)(=O)=O)cc2)o1", "inhibition": 1},
      {"smiles": "Nc1ncnc2c1ncn2[C@@H]1O[C@H](CO)[C@@H](O)[C@H]1O", "inhibition": 0},
      {"smiles": "O=C(CSc1nnnn1Cc1ccccc1)Nc1ccc2c(c1)OCO2", "inhibition": 1},
      {"smiles": "NC(=O)CSc1nnc(-c2cc3ccccc3o2)n1Cc1ccccc1", "inhibition": 0},
      {"smiles": "CCN(CC)CCCn1c(=S)[nH]c2cc(Cl)ccc2c1=O", "inhibition": 0},
      {"smiles": "CC(=O)Nc1nc(-c2ccccc2)nc(C)c1C(C)=O", "inhibition": 1},
      {"smiles": "O=C(O)c1cc(Cl)c(Cl)cc1C(=O)N1CCCC1", "inhibition": 1},
      {"smiles": "O=C1NC2(Nc3ccccc31)C(=O)Nc1ccccc12", "note": "(stereo not given)", "inhibition": 0},
      {"smiles": "COc1cccc(C2CC(c3ccc(F)cc3)Nc3nc(N)nn32)c1", "note": "(stereo not given)", "inhibition": 0},
      {"smiles": "Cc1cc2cc(CCNC(=O)CC(C)C)c(=O)[nH]c2cc1C", "inhibition": 9},
      {"smiles": "Cc1ccc(Cn2c(CN3CCOCC3)nc3c2c(=O)n(C)c(=O)n3C)cc1", "inhibition": 0},
      {"smiles": "C[N+](C)(C)CCOP(=O)([O-])OC[C@H](O)CO", "inhibition": 1},
      {"smiles": "CCOc1cc2[nH]c(=O)n(CCC(=O)NCCc3ccc(OC)c(OC)c3)c(=O)c2cc1OCC", "inhibition": 1},
      {"smiles": "O=C(OCC#CCSc1nnc(-c2ccncc2)o1)c1cccs1", "inhibition": 0},
      {"smiles": "O=C(NCc1ccccc1)c1ccc(OC2CSC2)cc1", "inhibition": 1},
      {"smiles": "O=C(NCC(F)(F)F)N1CCOCC1", "inhibition": 0},
      {"smiles": "CC(=O)Oc1ccc(C(c2ccc(OC(C)=O)cc2)c2ccccn2)cc1", "inhibition": 0},
      {"smiles": "Cc1occc1-c1nc(-c2ccncc2)no1", "inhibition": 3},
      {"smiles": "COc1ccc2c(c1)C1(C)CC(C)(C)N2C(=O)N1c1ccccc1", "note": "(stereo not given)", "inhibition": 4},
      {"smiles": "CCC(=O)N1CCc2cc(Br)cc(S(=O)(=O)CCC(=O)NCC3CCCO3)c21", "note": "(stereo not given)", "inhibition": 0},
      {"smiles": "CC(C)(C)OC(=O)NC(CCNC=C1C(=O)OC(C)(C)OC1=O)C(=O)O", "note": "(stereo not given)", "inhibition": 4},
      {"smiles": "Cc1[nH]nc(N=CC2=C(O)CC(C)(C)CC2=O)c1-c1ccc(Cl)cc1", "inhibition": 0},
      {"smiles": "C=CCc1ccccc1OCC(O)CNC(C)C", "note": "(stereo not given)", "inhibition": 8},
      {"smiles": "CC1(C)NC(=O)N(CC(O)CN2CCCC2)C1=O", "note": "(stereo not given)", "inhibition": 2},
      {"smiles": "COc1ccc(N(CC(=O)Nc2ccc(F)c(Cl)c2)S(=O)(=O)c2c(C)noc2C)cc1", "inhibition": 11},
      {"smiles": "Cc1ccc(-c2cc(C(F)(F)F)n3nc(C(=O)N4CCCC4)cc3n2)cc1", "inhibition": 5},
      {"smiles": "COCCCn1c(SCC(=O)N2CCc3ccccc32)nnc1-c1ccoc1C", "inhibition": 9},
      {"smiles": "CCN1CCN(C(=O)c2cc3c(=O)n(C)c4ccccc4c3n2C)CC1", "inhibition": 0},
      {"smiles": "COC(=O)Cc1c(C)nc2nc(-c3ccco3)[nH]n2c1=O", "inhibition": 2},
      {"smiles": "CCOc1ccccc1N1C(=O)c2ccc(C(=O)Nc3cccnc3)cc2C1=O", "inhibition": 4},
      {"smiles": "CCNc1nc(OC)nc(Oc2ccc(=O)n(-c3ccccc3)n2)n1", "inhibition": 4},
      {"smiles": "CCOC(=O)/N=C(/NC(=O)Nc1ccc(C(=O)OCC)cc1)OC", "inhibition": 0},
      {"smiles": "CCOCCCNc1ncnc2c1[nH]c1ccccc12", "inhibition": 0},
      {"smiles": "Cc1cnc(C(=O)Nc2ccc(-n3cnnn3)cc2)cn1", "inhibition": 14},
      {"smiles": "CCC1(c2ccc(F)cc2)NC(=O)N(CC(=O)c2ccc[nH]2)C1=O", "note": "(stereo not given)", "inhibition": 0},
      {"smiles": "CC1=C(C(=O)OC2CCCC2)C(c2ccc(C)o2)C2=C(CC(c3cccs3)CC2=O)N1", "note": "(stereo not given)", "inhibition": 0},
      {"smiles": "CCOC(=O)N1CCN(Cc2cc(=O)oc3ccc4ccccc4c23)CC1", "inhibition": 6},
      {"smiles": "Cc1ccc(Cn2ncc3c(NCCCN4CCOCC4)ncnc32)cc1", "inhibition": 8},
      {"smiles": "CC(C)C(NC(=O)c1ccco1)C(=O)NCC(c1ccco1)N1CCCCC1", "note": "(stereo not given)", "inhibition": 3}
    ]}
  ]
}
